The record followed here is PubChem BioAssay.

A short description of assay [1]: antimalarial activity against Dd2 strain (AID 2302;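 active = growth inhibition above 50% at the single 2 µM test dose, taken to imply half-maximal potency below 2 µM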;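 note: 0% = DMSO untreated growth and 100% = chloroquine plus artemisinin killed control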). Conditions: P. falciparum Dd2 in RBCs, LDH growth readout, 72 h; at 2 µM; active compounds read high.
Assay [2] is described as follows: human hepatoma cell viability loss – ATP luminescence, cytotoxicity control for P. falciparum antimalarial project, primary screen (AID 2303;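 active = inhibition above 50%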;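 note: 0% = DMSO wells and 100% = digitonin-killed cells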). The note with it: HepG2 viability, 24-48 h, at 10 µM, active compounds read high.
The target of assay [3] is L-lactate dehydrogenase (Plasmodium falciparum (isolate CDC / Honduras)) (UniProt Q27743). The experiment in a line: PfLDH activity inhibition – cell lysate, 3D7 strain, counter-screen for P. falciparum growth inhibition project (AID 2304).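 Note: 0% = vehicle and 100% = reference inhibitor.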 The note with it: P. falciparum 3D7 crude extract, LDH APAD/NBT absorbance; at 2 µM; active compounds read high. A general note: Counterscreens check selectivity or assay interference.
L-lactate dehydrogenase (Plasmodium falciparum (isolate CDC / Honduras)), sequence (Q27743 whole entry, looked up): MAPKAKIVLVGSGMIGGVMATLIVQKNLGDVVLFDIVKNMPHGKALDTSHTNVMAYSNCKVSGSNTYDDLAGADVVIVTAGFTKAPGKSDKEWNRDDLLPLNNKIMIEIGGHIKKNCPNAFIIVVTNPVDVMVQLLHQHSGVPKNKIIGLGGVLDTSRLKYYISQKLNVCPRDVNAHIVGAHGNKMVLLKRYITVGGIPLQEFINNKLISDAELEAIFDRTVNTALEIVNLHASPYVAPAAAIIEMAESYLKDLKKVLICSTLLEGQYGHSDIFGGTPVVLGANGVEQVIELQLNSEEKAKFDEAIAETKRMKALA

Assay [4] in a line: inhibition of 3D7 malaria parasite growth – strain 3D7 (AID 2306).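 Note: 0% = DMSO wells and 100% = chloroquine plus artemisinin control wells.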 The note with it: P. falciparum 3D7 erythrocytic growth, LDH absorbance, 72 h; at 2 µM; active compounds read high.
Assay [5] has as its target Calcium-dependent protein kinase 1 (Plasmodium falciparum (isolate 3D7)) (UniProt P62344). Nature of the assay: PfCDPK1 kinase inhibitors, biochemical, TCAMS library (AID 1159585; cut-off not given, nearly all actives have IC50 up to about 0.98 µM;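 note: inhibitors leave more ATP so luminescence rises with inhibition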). Conditions: recombinant PfCDPK1, Kinase-Glo ATP depletion luminescence.
Assay [6] addresses Plasmodium falciparum protein kinase 6 (PK6, PF3D7_1337100) (UniProt Q8IDW1). Nature of the assay: PfPK6 kinase inhibitors, biochemical, TCAMS library (AID 1159586). The note with it: recombinant PfPK6, Kinase-Glo ATP depletion luminescence. Background: Kinase-Glo measures the ATP left after a reaction by luminescence.
Assay [7] addresses Protein kinase 7 (PK7), Plasmodium falciparum 3D7 (PF3D7_0213400) (UniProt Q7YTF7). Nature of the assay: inhibition of Plasmodium PK7 catalytic activity – biochemical, TCAMS antimalarial set, Kinase-Glo luminescence (AID 1159587). The note with it: recombinant PfPK7, Kinase-Glo ATP depletion luminescence.
The target in assay [8] is Calcium-dependent protein kinase 4 (Plasmodium falciparum (isolate 3D7)) (UniProt Q8IBS5). The experiment in a line: PfCDPK4 kinase inhibitors, biochemical, TCAMS library (AID 1159588; cut-off not given, nearly all actives have IC50 up to about 0.91 µM). The note with it: recombinant PfCDPK4, Kinase-Glo ATP depletion luminescence.
Calcium-dependent protein kinase 4 (Plasmodium falciparum (isolate 3D7)), sequence (Q8IBS5 whole entry, looked up): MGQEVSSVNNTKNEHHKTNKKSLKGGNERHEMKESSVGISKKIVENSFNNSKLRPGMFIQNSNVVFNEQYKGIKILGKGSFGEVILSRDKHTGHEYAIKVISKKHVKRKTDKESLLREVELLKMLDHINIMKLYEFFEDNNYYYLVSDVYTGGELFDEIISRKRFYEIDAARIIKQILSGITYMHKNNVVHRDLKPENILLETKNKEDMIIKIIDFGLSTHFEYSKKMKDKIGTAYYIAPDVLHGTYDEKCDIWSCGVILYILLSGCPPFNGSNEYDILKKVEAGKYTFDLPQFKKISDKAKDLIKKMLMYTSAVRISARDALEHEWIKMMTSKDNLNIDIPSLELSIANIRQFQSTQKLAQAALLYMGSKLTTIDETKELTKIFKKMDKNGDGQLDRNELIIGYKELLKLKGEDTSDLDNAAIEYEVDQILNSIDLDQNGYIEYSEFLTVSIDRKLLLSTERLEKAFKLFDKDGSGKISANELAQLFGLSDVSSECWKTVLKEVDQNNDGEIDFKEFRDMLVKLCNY

A number with no mark means an inactive call. For some of these results: Measured potencies and affinities stand elsewhere. Active and inactive are the calls of the source. Unless noted, the rule behind the calls is not given here.

Calcium-dependent protein kinase 1 (Plasmodium falciparum (isolate 3D7)), sequence (P62344 whole entry, looked up): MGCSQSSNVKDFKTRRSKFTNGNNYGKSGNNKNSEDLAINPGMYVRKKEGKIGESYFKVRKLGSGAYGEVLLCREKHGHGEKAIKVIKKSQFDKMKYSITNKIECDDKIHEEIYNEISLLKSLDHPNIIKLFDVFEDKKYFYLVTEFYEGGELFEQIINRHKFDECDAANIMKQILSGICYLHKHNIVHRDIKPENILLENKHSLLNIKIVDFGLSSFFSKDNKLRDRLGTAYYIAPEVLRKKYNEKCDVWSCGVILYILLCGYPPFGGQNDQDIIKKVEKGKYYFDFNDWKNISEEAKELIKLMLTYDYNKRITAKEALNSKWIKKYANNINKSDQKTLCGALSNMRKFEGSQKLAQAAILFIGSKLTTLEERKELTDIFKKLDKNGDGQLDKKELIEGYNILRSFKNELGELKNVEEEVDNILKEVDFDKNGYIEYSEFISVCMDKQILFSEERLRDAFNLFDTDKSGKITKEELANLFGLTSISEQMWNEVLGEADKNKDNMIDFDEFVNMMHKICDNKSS
Plasmodium falciparum protein kinase 6 (PK6, PF3D7_1337100), sequence (Q8IDW1 1-305): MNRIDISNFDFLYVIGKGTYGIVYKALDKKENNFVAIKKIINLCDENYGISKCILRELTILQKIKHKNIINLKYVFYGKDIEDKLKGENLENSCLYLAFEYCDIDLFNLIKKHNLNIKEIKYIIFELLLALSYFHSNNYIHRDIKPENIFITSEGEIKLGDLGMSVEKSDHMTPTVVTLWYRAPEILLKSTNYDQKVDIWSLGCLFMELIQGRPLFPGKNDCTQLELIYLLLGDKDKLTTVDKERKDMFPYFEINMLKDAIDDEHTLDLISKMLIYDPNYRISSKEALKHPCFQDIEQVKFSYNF
Protein kinase 7 (PK7), Plasmodium falciparum 3D7 (PF3D7_0213400), sequence (Q7YTF7 1-343): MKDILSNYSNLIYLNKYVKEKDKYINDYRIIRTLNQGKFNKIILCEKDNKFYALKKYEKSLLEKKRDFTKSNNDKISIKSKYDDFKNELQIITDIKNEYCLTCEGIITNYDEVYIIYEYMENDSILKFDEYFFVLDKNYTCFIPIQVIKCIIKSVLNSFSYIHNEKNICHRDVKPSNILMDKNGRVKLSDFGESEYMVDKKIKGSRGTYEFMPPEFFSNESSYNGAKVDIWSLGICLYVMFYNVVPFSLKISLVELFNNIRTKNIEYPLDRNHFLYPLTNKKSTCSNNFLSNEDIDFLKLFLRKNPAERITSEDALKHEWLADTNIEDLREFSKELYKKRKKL

As a reminder, the inhibition is the drop in the measured response relative to a control, in per cent. Consider `CSc1sc(NC(=O)Nc2cccc(C(F)(F)F)c2)cc1C#N`, for which the growth inhibition in assay [1] is 46%; in assay [4], 99% (active). In addition, the inhibition in assay [2] was 27%; in assay [3] it was -1%. Also, the result in assay [5], in assay [6], in assay [7] and in assay [8] was inactive.
`COc1cc(-c2cc(-c3ccc(OCCN(C)C)cc3)[nH]c2-c2ccncc2)ccc1Cl`: the growth inhibition is 100% (active) in assay [1] and 101% (active) in assay [4]. Further, the inhibition in assay [2] is 28%; in assay [3] it was -2%. Besides, the outcome in assay [5], in assay [6], in assay [7] and in assay [8] was inactive.
Turning to `COc1ccc(C=C2SC(=N)N(c3ccccc3OC)C2=O)cc1`, the growth inhibition in assay [1] was 95% (active); in assay [4] it was 97% (active). Moreover, the inhibition was 47% in assay [2] and 3% in assay [3]. The result in assay [5], in assay [6], in assay [7] and in assay [8] was inactive.
`CC1(C)N=C(N)N=C(N)N1OCc1cccc(C#N)c1`: the growth inhibition is 2% in assay [1] and 94% (active) in assay [4]. Also, the inhibition in assay [2] was 57% (active); in assay [3], 5%. The outcome in assay [5], in assay [6], in assay [7] and in assay [8] was inactive.
As for `Cc1[nH]c(C)c(C2CCC(c3ccc(Cl)cc3)CC2)c(=O)c1Cl` (stereo not given), the growth inhibition in assay [1] is 97% (active); in assay [4] it was 98% (active). Besides, the results for the inhibition in assay [2] and in assay [3] were 37% and -9%, respectively. The result in assay [5], in assay [6], in assay [7] and in assay [8] was inactive.
For the molecule `N#Cc1cccc(NC(=O)c2cccc(S(=O)(=O)NC3CCN(CC4CCCCC4)C3)c2)c1` (stereo not given), the growth inhibition in assay [1] was 27%; in assay [4] it was 101% (active). Besides, the results for the inhibition in assay [2] and in assay [3] were 29% and 1%, respectively. In addition, the result in assay [5], in assay [6], in assay [7] and in assay [8] was inactive.
`CCc1ccccc1-c1csc(C(=O)NCC2CCN(Cc3ccc(C(C)(C)C)cc3)C2)c1` (stereo not given): the growth inhibition in assay [1] was 15%; in assay [4], 90% (active). Also, the values for the inhibition in assay [2] and in assay [3] were 25% and -2%, respectively. The outcome in assay [5], in assay [6], in assay [7] and in assay [8] was inactive.
As to `Cc1cc(C(=O)Nc2ccc(-c3nc4ccccc4[nH]3)cc2)ccc1[N+](=O)[O-]`, the values for the growth inhibition in assay [1] and in assay [4] were 47% and 101% (active), respectively. In addition, the inhibition in assay [2] is 55% (active); in assay [3] it was 1%. The outcome in assay [5], in assay [6], in assay [7] and in assay [8] was inactive.
Turning to `Cc1cc(C)c(O)c(-c2cc(C(=O)Nc3ccc(S(=O)(=O)N4CC(C)OC(C)C4)cc3)[nH]n2)c1` (stereo not given), the growth inhibition was 16% in assay [1] and 95% (active) in assay [4]. Besides, the inhibition in assay [2] is 31%; in assay [3], -1%. Further, the outcome in assay [5], in assay [6], in assay [7] and in assay [8] was inactive.
Regarding `Cc1cccn2c(=O)c3cc(C(=O)NC(C)c4ccccc4)c(=N)n(CCN4CCOCC4)c3nc12` (stereo not given), the growth inhibition in assay [1] is 5%; in assay [4], 101% (active). Moreover, the inhibition is 6% in assay [2] and 4% in assay [3]. The outcome in assay [5], in assay [6], in assay [7] and in assay [8] was inactive.
With `Cc1noc(-c2ccccc2)c1NC(=O)NC1CCN(CCCCCNC(=O)/C=C/c2ccc(Cl)c(Cl)c2)CC1`, the growth inhibition in assay [1] was -3%; in assay [4] it was 93% (active). Moreover, the inhibition in assay [2] and in assay [3] was -3% throughout. In addition, the result in assay [5], in assay [6], in assay [7] and in assay [8] was inactive.
Consider `COc1ccc(CNc2nc(NCc3ccc(C(F)(F)F)cc3)c3cc(OC)c(OC)cc3n2)cc1OC`, for which the growth inhibition in assay [1] is 100% (active); in assay [4] it was 103% (active). For the same molecule, the results for the inhibition in assay [2] and in assay [3] were 80% (active) and -3%, respectively. Moreover, the outcome in assay [5], in assay [6], in assay [7] and in assay [8] was inactive.
In the case of `Cc1cc(C)cc(-n2c(C)cc(C=C3SC(=Nc4ccc(Cl)cc4)NC3=O)c2C)c1`, the growth inhibition in assay [1] and in assay [4] was 97% (active) each time. In addition, the inhibition in assay [2] was 12%; in assay [3] it was -7%. In addition, the outcome in assay [5], in assay [6], in assay [7] and in assay [8] was inactive.
For the molecule `Cc1cc(OCCN2CCCCC2)ccc1NC(=O)c1cccc2c(=O)n(Cc3ccc(Cl)cc3)cnc12`, the figures for the growth inhibition in assay [1] and in assay [4] were 56% (active) and 88% (active), respectively. Also, the inhibition in assay [2] is 100% (active); in assay [3] it was 0%. The result in assay [5], in assay [6], in assay [7] and in assay [8] was inactive.
For the molecule `O=C(Nc1cccc(C(F)(F)F)c1)Nc1cc(F)c(F)cc1Cl`, the values for the growth inhibition in assay [1] and in assay [4] were 98% (active) and 83% (active), respectively. In addition, the inhibition in assay [2] is -1%; in assay [3], 5%. The outcome in assay [5], in assay [6], in assay [7] and in assay [8] was inactive.
On to `O=C1CCCN1CCCNCc1ccc(-c2cccc(-c3nc4ccccc4[nH]3)c2)cc1`, for which the growth inhibition is 0% in assay [1] and 96% (active) in assay [4]. Besides, the inhibition was 19% in assay [2] and -5% in assay [3]. Further, the outcome in assay [5], in assay [6], in assay [7] and in assay [8] was inactive.
Take `CCOc1ccc(C(=O)Nc2ccc(-c3nc4ccccc4[nH]3)cc2)cc1[N+](=O)[O-]`: the growth inhibition was 70% (active) in assay [1] and 100% (active) in assay [4]. For the same molecule, the inhibition was 22% in assay [2] and 4% in assay [3]. For the same molecule, the outcome in assay [5], in assay [6], in assay [7] and in assay [8] was inactive.
As for `Cc1onc(-c2ccccc2)c1-c1nc(NCCC(c2ccccc2)c2ccccc2)no1`, the values for the growth inhibition in assay [1] and in assay [4] were 78% (active) and 100% (active), respectively. Further, the figures for the inhibition in assay [2] and in assay [3] were -4% and -7%, respectively. The outcome in assay [5], in assay [6], in assay [7] and in assay [8] was inactive.
On to `CC(=O)Nc1ccc(OCCCN(Cc2ccccc2OC(F)(F)F)c2ccc(C(F)(F)F)c(C#N)c2)c(Cl)c1`, for which the growth inhibition in assay [1] is 80% (active); in assay [4], 91% (active). The inhibition in assay [2] was 5%; in assay [3], 0%. Further, the outcome in assay [5], in assay [6], in assay [7] and in assay [8] was inactive.
Consider `N#Cc1ccc(-c2ccc(C(=O)NCCCCN3CCC(c4cn(CCO)c5ccccc45)CC3)cc2)cc1`, for which the growth inhibition in assay [1] was 43%; in assay [4], 93% (active). Moreover, the inhibition in assay [2] was 23%; in assay [3] it was 4%. Besides, the outcome in assay [5], in assay [6], in assay [7] and in assay [8] was inactive.
